From PubChem BioAssay
hERG WT inh: inhibitors of human wildtype KCNH2 potassium channel; Q12809; U2OS, BacMam KCNH2, thallium flux FluxOr; active compounds read low; activity change, % at 1.84 µM; hit rate 0.37% among 340,000; AID 720551;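 active means maximum activity change below -70%; inconclusive means maximum activity change between -70% and -50%; inactive means maximum activity change above -50%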
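U2OS cells were transduced with wild-type KCNH2 virus (2.03 x 10^8 / mL) for 4 h at room temperature, then cultured overnight at 37 C. Thallium flux was read with FluxOr dye. Rate constants were normalized to DMSO controls.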
KCNH2 3.1 inh: KCNH2 3.1 (human) potassium channel inhibition | U2OS KCNH2 3.1, thallium flux FluxOr; active compounds read low | activity change, % (tested at about 1.8 µM) | hit rate 0.95% among 340,000;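 active means maximum activity change below -70%; inconclusive means maximum activity change from -70% to -50%; inactive means maximum activity change above -50%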;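 further: thallium influx rate constant from kinetic fluorescence after stimulation buffer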
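Measured as rate of thallium-driven FluxOr signal in transduced U2OS cells carrying the 3.1 channel, read kinetically for 2 min upon stimulation; values are rate constants scaled to DMSO control wells.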
GLP1R inv ag: inverse agonists of human GLP-1 receptor; hit rate 1.6% among 410,000; Potency, µM (doses to about 38.3 µM), actives largely listed as inhibitors; HEK293 GLP-1R CRE-luciferase, luminescence, 24 h; GLP-1R form is constitutively active; P43220; further: nearly all actives have a fitted effect of over 55% in size
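HEK293 cells stably co-expressing a cAMP-responsive luciferase reporter and constitutively active GLP-1R were seeded, incubated 12 h, then exposed to compounds for 24 h at 37 C. Luminescence was read 12 min after detection reagent; inverse agonists lower signal.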
GLP1R cytotox: cytotoxic in the GLP-1 receptor inverse agonist counter-screen | HEK293 cAMP-luciferase reporter cells, luminescence, 24 h | Potency, µM (highest dose often 38.3 µM), most hits filed as inhibitors | hit rate 0.13% among 410,000 | AID 624418;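 further: loss of luciferase light is scored as toxicity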
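Seeding density was 200 cells/uL; after overnight-length (12 h) culture, 23 nL compounds went on for 24 h at 37 °C. Readout used a luciferase detection reagent, luminescence taken after 12 min at room temperature.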
GLS inhibitor: inhibitors of human glutaminase (GLS). O94925. GLS enzymatic activity, qHTS titration. Potency, µM (titrated, usually from 45.5 µM), most hits filed as inhibitors. hit rate 0.21% among 410,000. AID 624170
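hKGA in 45 mM KH2PO4 (pH 8.2), 0.02% Tween-20 with compound, then 1mM L-Glutamine (stock as added) plus glutamate oxidase/HRP/Amplex red coupling mix. Fluorescence read initially and after 30 min at RT; signal change reflects glutamate formation.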
GLP1R ag: agonists of human GLP-1 receptor; P43220; HEK293 GLP-1R CRE-luciferase, luminescence, 4-6 h; cells express a hypersensitive GLP-1R form; Potency, µM (doses to about 45.6 µM), hits mostly activators; hit rate 0.007% among 380,000; AID 624172
Numbers stand for hits; - = inactive; ? = inconclusive; . = no result given; [ ] = remark or other dose. An excerpt weighted towards active compounds, which were near 2.8% of everything screened. Unless noted, the call rests on the fitted dose curve; in most records, active means well fitted curve in the direction sought with a large enough effect; inconclusive means small, poorly fitted or top-dose-only effect, or another doubt; inactive means no such curve, though single readings can be large; an effect the other way counts as inactive or inconclusive.

SMILES	hERG WT inh	KCNH2 3.1 inh	GLP1R inv ag	GLP1R cytotox	GLS inhibitor	GLP1R ag
O=C(NCc1ccccn1)c1ccccc1OCc1ccc(F)cc1	-	-101	?	-	-	-
Cc1c(Cl)cccc1NC(c1ccc(F)cc1)c1nnc(-c2ccccc2)o1 (configuration not stated)	.	.	8.9µM	-	-	.
Cc1ccc(N(C(=O)c2ccc(S(=O)(=O)N3CCCC3)cc2)C2C=CS(=O)(=O)C2)cc1 (configuration not stated)	-	-	-	-	-	-
Fc1cccc(-c2cc3nc4c(c(NCc5ccco5)n3n2)CCCC4)c1	-	-78	-	-	-	-
COc1cccc(CN(C(=O)COc2ccc(Cl)c(C)c2)C2CCS(=O)(=O)C2)c1 (configuration not stated)	.	.	?	-	-	.
CCn1c(CNc2ccc(Cl)cc2)nnc1SCC(=O)NCc1ccccc1	-	-	?	-	-	-
COC(=O)C(CC(C)C)NC(=O)c1ccc([N+](=O)[O-])cc1 (configuration not stated)	-	-	-	-	-	-
Cc1ccc(C)c(N2CCN(C(=O)C3CCN(S(=O)(=O)c4c(C)noc4C)CC3)CC2)c1	-	-	11.2µM	-	-	-
C/C(=N\Nc1cc(N2CCOCC2)nc(C)n1)c1ccc(F)cc1	-	-	?	-	-	-
CC1CCCN(CC(O)CN2CCN(CC(O)CN3CCCC(C)C3)C(C)C2)C1 (configuration not stated)	-	-	?	-	-	-
COc1cc(C(=O)NC(C)c2cc(C)ccc2C)ccc1OCC(=O)N1CCOCC1 (configuration not stated)	-	-	-	-	-	-
Clc1ccc(CN2CCc3c([nH]c4ccccc34)C2)cc1Cl	-	?	4µM	?	-	-
CC(=O)OCC1=C(C(=O)O)N2C(=O)[C@@H](NC(=O)Cc3cccs3)[C@H]2SC1	-	-	-	-	?	-
CCN(CC(=O)Nc1c(F)cccc1F)C(=O)CNC(=O)C1CCCCC1	-	-	?	-	-	-
CCN(Cc1ccccc1)S(=O)(=O)c1ccc(F)c(C(=O)Nc2cc(C(F)(F)F)ccc2Cl)c1	.	.	?	-	-	.
C/C(=N\NC(=O)c1ccc(F)cc1)c1ccccn1	-	-	1.1µM	-	-	-
CC(=O)NCCC(=O)Nc1cc(S(=O)(=O)N2CCOCC2)ccc1Oc1ccccc1	-74	-	-	-	-	-
Cc1ccccc1CS(=O)(=O)c1nnc([C@H](Cc2ccccc2)NC(=O)OC(C)(C)C)o1	-	-	10µM	?	-	-
COC(=O)C1(Cc2cc(-c3cccc(Br)c3)no2)CCN(C(=O)OC(C)(C)C)CC1	-	-	10µM	-	-	-
Cc1onc(-c2ccccc2Cl)c1C(=O)N1CCN(c2cccc(Cl)c2)CC1	-	-	1µM	-	-	-
COc1ccc(-c2cc(C(=O)Oc3cccc(C)c3C)c3ccccc3n2)cc1	.	.	-	-	-	.
COc1ccc(CN2CCN(CCCCOc3ccc(Cl)cc3)CC2)c(OC)c1OC	-	-	7.94µM	-	-	-
CCN(Cc1nc2ccccc2c(=O)[nH]1)C(=O)COc1ccccc1Cc1ccccc1	-	-	12.6µM	-	-	-
COc1ccc2oc(C(=O)N3CCN(S(=O)(=O)c4c(C)c(C)cc(C)c4C)CC3)c(C)c2c1	-	-	?	-	-	-
CCn1c(CNC(=O)C23CC4CC(CC(C4)C2)C3)nnc1SCC(=O)Nc1ccc(F)cc1	.	.	-	-	-	-
SMILES	hERG WT inh	KCNH2 3.1 inh	GLP1R inv ag	GLP1R cytotox	GLS inhibitor	GLP1R ag
C=CCn1c(SCC(=O)NC2CCCCC2)nc2ccccc2c1=O	?	-	-[7.66 µM]	-[7.66 µM]	-	-
CN(C)c1ccc(/C=C2\SC(=S)N(Nc3ncc(C(F)(F)F)cc3Cl)C2=O)cc1	-133	-73	-	-	-	-
Cn1c(CNC(=O)c2ccco2)nnc1SCC(=O)c1ccc(F)cc1	-	-	-	-	-	-
Oc1cccc(C2c3[nH]c4ccccc4c3CCN2Cc2ccoc2)c1 (configuration not stated)	-	-	?	-	-	-
CC(C)(C)N(Cc1ccccc1)C(=O)CCc1ccccc1	-	-	22.4µM	-	-	-
Cc1ccc(NS(=O)(=O)c2ccc(/C=C/C(=O)O)cc2)cc1Cl	-	-	-	-	-	-
O=C(O)c1ccc(N2Cc3ccccc3C2)cc1O	-	-	-	-	4µM	-
Cc1ccc2c(c1)Oc1ccc(NC(=O)CCl)cc1C(=O)N2	-	-	11µM	?	-	-
Brc1cc2c(cc1C1OCCO1)OCO2	-	-	-	-	-	-
Cc1cccc(/C=C/c2onc(C)c2S(=O)(=O)N2CCC(C(=O)N3CCCCCC3)CC2)c1	-	-	2.82µM	-	-	-
CCN(CC)C(=O)CC(c1cc(OC)c(OC)c(OC)c1)c1c(OC)cc(OC)c2c(-c3ccccc3)cc(=O)oc12 (configuration not stated)	-	-	-	-	11µM	-
NC(=O)c1nsc(C(=O)N(Cc2ccc(F)cc2)C(C(=O)NC2CCCC2)c2ccco2)c1N (configuration not stated)	-	-	-	-	-	-
Cc1ccc(Cn2c(CNS(=O)(=O)c3c(C)cc(C)cc3C)nc3cccnc32)cc1	.	.	?	-	-	.
Cc1ccc(NC(=O)Cn2nc(-c3ccc(Cl)cc3)c3ccccc3c2=O)cc1	.	.	-	-	-	.
COc1ccc(OC)c(-n2c(=O)[nH]c3cc(C(=O)NCCc4ccc(OC)c(OC)c4)ccc3c2=O)c1	.	.	-	-	-	.
COc1cccc(CN2CC(C(=O)NC3CCC3)CCC2=O)c1 (configuration not stated)	-	-	-	-	-	-
O=C(CNc1cccc(S(=O)(=O)N2CCCC2)c1)Nc1ccc(C(F)(F)F)cc1	-	-	10µM	-	-	-
Cc1ccc(CNC(=O)CCCN2C(=O)c3cccnc3Oc3ccc(Cl)cc32)cc1	.	.	-	-	-	.
NC(=O)[C@H]1O[C@@H](O)[C@H](O)[C@@H](O)[C@@H]1O	.	.	.	.	-	-
CCN(Cc1ccccc1)S(=O)(=O)c1cc(C(=O)NC2CCCCCC2)ccc1OC	-	-	2.2µM	-	-	-
CC1(C)Cc2c(sc(NC(=O)c3ccccc3)c2C(=O)O)CO1	-	-	-	?	-	-
CC(C)=CCc1c(O)cc(O)c2c(=O)c3c(CC=C(C)C)c(O)ccc3oc12	-	-	10µM	?	-	-
